# Measurements reported in PubChem BioAssay AID1347165 (National Center for Advancing Translational Sciences (NCATS), 2019).
# The campaign covered roughly 220,000 compounds. About 5,700 (2.6%) were called active. Not shown: some 18% with an inconclusive outcome. Calls come from the whole dose curve; as a rule, active = well fitted inhibition curve with a large enough effect; inconclusive = small, poorly fitted or top-dose-only effect; inactive = no such curve, though single readings can be large or run the other way. The full list was thinned out, with actives kept by preference.
# Biological target: Lysine-specific demethylase 5B (Homo sapiens) (UniProt Q9UGL1)
# Test: Primary screen for KDM5B Histone Demethylases FDH-coupled qHTS; note: nearly all actives have a fitted effect of over 70% in size; for activity change, negative = inhibition: 0% is about no effect
# Conditions: FDH-coupled NADH fluorescence (FDH is formaldehyde dehydrogenase); series mostly up to 57.7 µM; activity change, negative = inhibition: at the top concentration
# Text: Assay Submitter (PI): Qin Yan, Ph.D. (Yale University) and Xiaodong Cheng, Ph.D. (MD Anderson) This project was funded as part of the NCI NEXT Program and Chemical Biology Consortium (CBC) The histone demethylases, KDM5A and KDM5B catalyze the demethylation of lysine 4 on histone H3 (H3K4me3/2). They are overexpressed in a variety of cancers and have been implicated in cancer cell growth, metastasis, drug resistance, and tumor growth. KDM5A is amplified and overexpressed in breast and gastric cancer; and is translocated in leukemia. While KDM5B is highly expressed in human mammary tumors and breast cancer cell lines, but not in normal adult breast tissue. Moreover, knockdown of KDM5B leads to upregulation of tumor suppressor genes, including BRCA1. The goal of this project is to employ qHTS to identify selective small molecule inhibitors of KDM5A/B demethylase activity to better understand the role of KDM5 in cancer and to develop novel therapies. We employed an FDH-coupled assay previously reported by Sakurai et al. to monitor in vitro KDM5 demethylase activity. Compounds showing dose response inhibition are re-acquired, validated, and tested for non-specific interference with the formaldehyde dehydrogenase (FDH) counterscreen. True inhibitors are validated using an AlphaLisa secondary screen, which employs an H3K4(me2-1)-specific antibody to monitor demethylation of a biotin-tagged H3K4(me3) peptide substrate. Inhibitors are profiled against KDM4A and KDM6A AlphaLisa counterscreens to determine level of demethylase specificity; and against the TruHits counterscreen to eliminate non-specific inhibitory activity on the AlphaLISA detection method. Selective inhibitors identified from the primary and secondary screening are tested in cells using immunofluorescence to monitor global H3K4 tri-methylation as a measure of KDM5A/B inhibition. Early Translation Branch (ETB) National Center for Advancing Translational Sciences (NCATS), Rockville, MD National Institute of Health (NIH), Bethesda, Maryland [1] Sakurai, M et al. A miniaturized screen for inhibitors of Jumonji histone demethylases. Mol Biosyst. 2010 Feb;6(2):357-64. doi: 10.1039/b912993f. Epub 2009 Oct 8.
# Materials: 1536-well Black, solid bottom, medium binding assay plate is purchased from Greiner Bio-one. The enzymes (KDM5B) and substrate (H3K4me3/2) are provided by the principal investigators. The buffer for this assay is composed of 50mM HEPES at pH 7.5 with 0.01% Tween-20. FDH coupled Demethylase qHTS protocol: Three microliter enzyme mix (buffer + 200nM KDM5BDeltaAP final concentration) is dispensed into the assay plate using the BioRAPTR Flying Reagent Dispenser (FRD; […]). Compound (at various final concentration) and control solution is pin transferred to the assay plate using the Kalypsys 1536-pin tool apparatus. The assay plate is incubated for 10 min at room temperature followed by addition of 1uL substrate mix (buffer + 100uM ascorbic acid, 50uM ferrous ammonium sulfate, 12.5uM H3K4Me3, 25uM a-ketoglutarate, 0.25 mM NAD+, 0.25 U/mL formaldehyde dehydrogenase using the FRD yielding a total reaction volume of 4 uL. Initial fluorescence (Read1) is detected using the PerkinElmer ViewLux plate reader equipped with 340 nm excitation and 450 nm emission filters. The final fluorescence (Read2) signal is obtained after 30 min of room temperature incubation. Delta RFU is calculated (Read2 - Read1) and is used to generated dose response curves.
# Potency is the fitted concentration of half-maximal effect.
# Lysine-specific demethylase 5B (Homo sapiens), sequence (Q9UGL1 whole entry, looked up): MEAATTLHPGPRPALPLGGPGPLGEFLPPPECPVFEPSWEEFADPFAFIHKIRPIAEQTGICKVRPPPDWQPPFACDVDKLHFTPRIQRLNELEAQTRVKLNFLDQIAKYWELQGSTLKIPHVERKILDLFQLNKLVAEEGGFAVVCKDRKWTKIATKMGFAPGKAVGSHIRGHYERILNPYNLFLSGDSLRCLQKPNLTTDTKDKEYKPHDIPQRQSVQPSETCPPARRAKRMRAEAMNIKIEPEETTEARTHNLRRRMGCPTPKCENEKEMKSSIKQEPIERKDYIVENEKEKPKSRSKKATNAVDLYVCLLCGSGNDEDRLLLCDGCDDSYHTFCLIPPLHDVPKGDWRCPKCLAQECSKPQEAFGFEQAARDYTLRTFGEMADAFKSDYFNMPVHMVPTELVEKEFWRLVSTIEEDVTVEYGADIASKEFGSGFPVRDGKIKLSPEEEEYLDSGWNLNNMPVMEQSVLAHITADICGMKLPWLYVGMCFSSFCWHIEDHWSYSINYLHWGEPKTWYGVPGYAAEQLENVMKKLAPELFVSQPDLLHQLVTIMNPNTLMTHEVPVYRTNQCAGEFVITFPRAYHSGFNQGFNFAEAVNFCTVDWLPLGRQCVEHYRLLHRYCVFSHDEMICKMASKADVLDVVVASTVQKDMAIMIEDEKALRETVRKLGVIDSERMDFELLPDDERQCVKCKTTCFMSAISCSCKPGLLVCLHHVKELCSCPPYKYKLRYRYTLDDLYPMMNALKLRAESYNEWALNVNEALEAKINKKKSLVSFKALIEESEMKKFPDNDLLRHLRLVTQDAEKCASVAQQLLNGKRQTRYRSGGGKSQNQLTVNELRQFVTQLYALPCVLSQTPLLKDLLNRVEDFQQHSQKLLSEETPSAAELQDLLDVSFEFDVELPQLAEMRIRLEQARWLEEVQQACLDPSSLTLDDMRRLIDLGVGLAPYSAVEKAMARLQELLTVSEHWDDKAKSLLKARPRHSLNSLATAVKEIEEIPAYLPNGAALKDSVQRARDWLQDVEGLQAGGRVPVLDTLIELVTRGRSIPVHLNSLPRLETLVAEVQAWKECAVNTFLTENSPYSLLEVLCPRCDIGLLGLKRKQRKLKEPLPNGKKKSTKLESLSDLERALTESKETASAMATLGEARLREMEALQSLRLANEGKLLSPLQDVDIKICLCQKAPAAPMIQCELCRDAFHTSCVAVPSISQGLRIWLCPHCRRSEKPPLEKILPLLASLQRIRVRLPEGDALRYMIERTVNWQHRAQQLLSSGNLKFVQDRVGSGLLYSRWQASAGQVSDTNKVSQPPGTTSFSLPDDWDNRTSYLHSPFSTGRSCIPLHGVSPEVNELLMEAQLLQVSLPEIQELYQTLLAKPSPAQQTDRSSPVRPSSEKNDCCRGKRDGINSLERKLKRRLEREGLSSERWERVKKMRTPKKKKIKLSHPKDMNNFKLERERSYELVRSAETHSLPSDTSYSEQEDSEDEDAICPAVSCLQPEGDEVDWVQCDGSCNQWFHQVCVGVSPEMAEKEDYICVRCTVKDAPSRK
SMILES,"activity change, negative = inhibition",Potency
CCN1CCN(C(c2ccccc2)c2c(O)cc(C)n(CC)c2=O)CC1 (stereo unspecified),4.49% (inactive),–
CCC(C(=O)NCCn1ccn2nc(-c3ccc(F)cc3)cc2c1=O)c1ccccc1 (stereo unspecified),-11.3% (inactive),–
CCN1C(=O)C(=O)N(CC(=O)Nc2cc(C)ccc2C)C1=O,22.3% (inactive),–
CC(C)CNC(=O)N1C[C@@H](Oc2cccnc2)C[C@H]1C(=O)N1CCOCC1,-18.3% (inactive),–
O=C(Nc1ccccc1F)c1ccc2c(c1)n(Cc1ccccc1)c(=O)c1ccnn12,–,31.6 µM (active)
CCc1ccc(CN(C(=O)c2cc(=O)c3cc(C)cc(C)c3o2)C2CCS(=O)(=O)C2)cc1 (stereo unspecified),-0.964% (inactive),–
CC(C)Nc1ncc(C(=O)NC2CCCN(CCc3ccccc3)C2)cn1 (stereo unspecified),–,25.1 µM (active)
CC(C)NS(=O)(=O)c1ccc(OCC(=O)NC2CCCCCC2)cc1,16.2% (inactive),–
CCc1c(C(=O)Nc2ccc3nc(C)sc3c2)cnn1-c1ccc(OC)nn1,-12.8% (inactive),–
COc1cccc(C(=O)Nc2ccc3c(c2)CN(Cc2ccc(OC)cc2OC)C(=O)CO3)c1,0.861% (inactive),–
Cc1cc(C)nc(NC(=O)Nc2ccc(C)c(F)c2)c1,4.73% (inactive),–
COc1ccc(-c2cc(N3CCN(C(=O)Cc4cccc(OC)c4)CC3)n[nH]2)cc1,-10.2% (inactive),–
NC(=O)c1ccc(OC2CCN(C(=O)CCc3ccccc3)C2)nc1 (stereo unspecified),0.563% (inactive),–
Cc1cc(C)c(-c2nc3ncccc3[nH]2)[nH]1,–,35.5 µM (active)
O=C(NCc1nnc2cc(-c3nc(C4CC4)no3)ccn12)c1ccc(F)cc1Cl,–,28.2 µM (active)
CC1(c2cccnc2)N(Cc2ccccc2)C(=O)OC12CCN(C(=O)c1cccc(Cl)c1)CC2 (stereo unspecified),-16% (inactive),–

SMILES,"activity change, negative = inhibition",Potency
COc1ccc(CNC(=O)N[C@@H]2CN(c3ccncn3)C[C@H]2CN(C)C)cc1,-21% (inactive),–
CC(=O)N1CCC(Cc2ccc(C(=O)NC3CC3)cc2)CC1,4.77% (inactive),–
Cc1noc(-c2cccn3c(CNC(=O)c4ccco4)nnc23)n1,–,28.2 µM (active)
Oc1ccc(-c2ccc(-c3nc(CCc4ccccc4)no3)cn2)cc1,–,25.1 µM (active)
C=CCNC(=O)C1N(C(C)C)C(=O)C12CCCC2 (stereo unspecified),-0.645% (inactive),–
Cc1cccc(NN)c1C,13.4% (inactive),–
COCCNc1nc2c(c(=O)n(C)c(=O)n2C)n1CCc1ccccc1,2.93% (inactive),–
CN(Cc1ccc(F)cc1)C(=O)Cn1nc(C(=O)O)c2ccccc2c1=O,3.35% (inactive),–
O=C(NCC1Cn2cccc2C(=O)N1Cc1ccccc1)c1ccco1 (stereo unspecified),11.7% (inactive),–
CCCn1nc(C(=O)NCc2cccc(OC)c2)c2ccccc2c1=O,16.7% (inactive),–
COc1ccccc1C(=O)NCCC(=O)N(C)Cc1cccnc1,15.8% (inactive),–
C=CCNC(=O)C(NC(=O)c1cccc(OC)c1)C1CCN(C(=O)c2ccccc2F)CC1 (stereo unspecified),–,31.6 µM (active)
CC(=O)N1CCN(C(=O)c2ccc3c(ccn3C)c2)CC1,-2.69% (inactive),–
CC(C)Cc1nc2cccnc2n1C1CCN(S(=O)(=O)c2ccc(Cl)s2)CC1,5.36% (inactive),–
CC(Sc1nc(CN2CCOCC2)nc2ccccc12)C(=O)NC1CCCCCC1 (stereo unspecified),23.1% (inactive),–
